Records with an inconclusive call do not appear. Active and inactive are the calls of the source. Unless noted, calls follow the shape of the dose curve; as a rule, active = well fitted curve in the direction sought with a large enough effect; inconclusive = small, poorly fitted or top-dose-only effect, or another doubt; inactive = no such curve, though single readings can be large; an effect the other way counts as inactive or inconclusive.
Key:
[1] = Stat Signaling Pathway (AID 446; active = well fitted curve in either direction with a large enough effect, not every such curve was filed as active;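 also: ME-180 cervical cancer cells given 40 pM IL-6 alongside compound; SIE-controlled beta-lactamase reporter measured as 460/530 nm FRET emission ratio; % is scaled to controls: 0 for no effect and ±100 for the full control effect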)
Summary of the method: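 Normalization used AC90 stimulation (300 pM IL-6) and AC90 inhibition (125 nM pan-JAK inhibitor at 40 pM IL-6). The underlying signal is SIE-driven beta-lactamase in ME-180 cells after 5 h IL-6 exposure with compound.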

[2] = target: Guanine nucleotide-binding protein G(i) subunit alpha-1 (Homo sapiens) (UniProt P63096); assay: qHTS Assay for Inhibitors of RGS12 GoLoco Motif Activity (Green Fluorophore) (AID 879);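 also: 0% = labeled peptide with Gαi1 and full inhibition = labeled peptide alone without protein; negative values mean loss of peptide binding seen as reduced polarization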
Summary of the method: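 A drop in FITC polarization marked displacement of the FITC-tagged RGS12 GoLoco peptide (10 nM) from Gαi1 (50 nM). Compounds were incubated 10 min at room temperature in Tris pH 7.5 buffer containing 150 mM NaCl, 0.1 mM GDP and 0.05% NP40; unlabeled peptide titration served as control.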

[3] = target: Cytochrome P450 2C9 (Homo sapiens) (UniProt P11712); assay: qHTS Assay for Inhibitors and Substrates of Cytochrome P450 2C9 (AID 883); also: nearly all actives have a fitted effect of over 60% in size; also: potency is read from the fitted curve at half-maximal effect
Summary of the method: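 Human CYP2C9 (10nM) with Luciferin-H at 100uM (its KM) in 25mM KPO4; compound preincubated 10 min at 37C, then NADPH regeneration for 60 min at 37C. Luciferin read by luminescence after detection reagent; normalized to 57uM sulphaphenazole as full inhibition.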

[4] = target: Cytochrome P450 2C19 (Homo sapiens) (UniProt P33261); assay: qHTS Assay for Inhibitors and Substrates of Cytochrome P450 2C19 (AID 899); also: nearly all actives have a fitted effect of over 60% in size; also: potency is read from the fitted curve at half-maximal effect
Summary of the method: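 5 nM human CYP2C19 with 10uM Luciferin-H EGE (at KM) in 50mM KPO4, compound preincubated 10 min at 37C, then NADPH regeneration for 60 min at 37C. Luciferin read by luminescence after detection reagent; normalized to 57uM ketoconazole as full inhibition.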

[5] = Confirmation and Secondary Assay for Modulators of Hemoglobin Beta Chain Splicing at IVS2 654 locus (AID 910);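 also: HeLa cells stably carrying EGFP split by mutant beta-globin IVS2-654 intron; % of control where 0% means no effect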
Summary of the method: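 HeLa cells stably expressing EGFP interrupted by β-globin IVS2-654 intron, seeded overnight in Opti-MEM/2% FCS, then treated 2 days at 37 °C. Restored splicing read as total peak GFP intensity per well by laser scanning cytometry (488 nm excitation, 500–520 nm emission); 500 nM antisense PNA as control.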

[6] = Confirmation and Secondary Assay for Modulators of Hemoglobin Beta Chain Splicing at IVS2 705 locus (AID 930);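 also: HeLa cells stably expressing the EGFP-705 splicing reporter; % of control where 0% means no effect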
Summary of the method: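 HeLa cells stably carrying EGFP interrupted by mutant beta-globin IVS2-705 intron (CMV-driven) were seeded at 500 cells/well, treated next day with compound for 2 days at 37C; corrected splicing restores EGFP, read as total peak GFP intensity per well.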

[7] = target: Muscarinic acetylcholine receptor M1 (Rattus norvegicus) (UniProt P08482); assay: qHTS Assay for Antagonists of Acetylcholine Muscarinic M1 Receptor: Kinetic Measurement of Intracellular Calcium Response (AID 943);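 also: Fluo-4 calcium signal as peak divided by basal fluorescence over 4 min; nearly all actives have a fitted effect of over 75% in size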
Summary of the method: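 Antagonism is measured as inhibition of the carbachol-evoked calcium rise in CHO cells transfected with rat M1. Cells are dye-loaded, exposed to compound for 10 min, then stimulated with 100 nM carbachol (EC80).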

[8] = target: Muscarinic acetylcholine receptor M1 (Rattus norvegicus) (UniProt P08482); assay: qHTS Assay for Antagonists of Acetylcholine Muscarinic M1 Receptor: Measurement of IP-One Response (AID 944); also: nearly all actives have a fitted effect of over 75% in size
Summary of the method: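 Antagonist mode with rat M1 receptor transfected into CHO cells. Compound is added first for 10 min, carbachol at its EC80 follows for 30 min, and lysis reagents then allow TR-FRET detection of accumulated IP1.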

[9] = target: Pyruvate kinase (Leishmania mexicana) (UniProt Q27686); assay: qHTS Validation Assay for Inhibitors of Leishmania Mexicana Pyruvate Kinase (AID 945);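 also: 0% = DMSO only neutral control wells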
Summary of the method: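 LmPYK E451W 0.2 nM; 0.5 mM PEP, 0.1 mM ADP, 7 mM MgCl2, 50 mM KCl, imidazole pH 7.2, 0.01% Tween 20, 0.05% BSA; 1 h RT; PKLight luminescence; DMSO-normalized.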

[10] = target: Pyruvate kinase PKM (Homo sapiens) (UniProt P14618); assay: qHTS Assay for Activators of Human Muscle Pyruvate Kinase (AID 954; active = well fitted curve in the direction sought with a large enough effect, not every such curve was filed as active;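 also: 0% = uninhibited enzyme and -100% = no enzyme or full thiadiazolimine inhibition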)
Summary of the method: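 Compound pinned into substrate mix (0.5 mM PEP, 0.1 mM ADP), then 0.1 nM PKM2 added; 1 h, RT. Stop/detection luciferase reagent added, luminescence read. Normalized to no-inhibition and no-enzyme or reference-inhibitor controls.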

[11] = target: Alpha-galactosidase (Coffea arabica) (UniProt Q42656); assay: Counterscreen for Glucocerebrosidase Inhibitors: qHTS Assay for Coffee Bean alpha-Galactosidase at pH 4.5 (AID 957);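 also: plate controls were enzyme alone for no effect and no enzyme for full effect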
Summary of the method: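 Enzyme is added first (2 nM final), then compounds titrated from 0.7 nM to 77 uM, then 80 uM 4-methylumbelliferyl alpha-D-galactopyranoside; after 20 min at room temperature a pH 10 NaOH/glycine stop precedes fluorescence reading at 365/440 nm.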

[12] = target: Alpha-galactosidase A (Homo sapiens) (UniProt P06280); assay: Counterscreen for Glucocerebrosidase Inhibitors: qHTS Assay for Human alpha-Galactosidase at pH 4.5 (AID 992); also: 0% is about no effect
Summary of the method: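 Steps: enzyme (2 nM final), then compound across 0.7 nM to 77 uM, then 80 uM fluorogenic galactopyranoside substrate; incubate 20 min at room temperature; quench at pH 10; measure fluorescence at 365/440 nm.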

[13] = target: alpha-glucosidase (Oryza sativa, rice) (UniProt Q653V4); assay: Counterscreen for Glucocerebrosidase Inhibitors: qHTS Assay for Rice alpha-Glucosidase at pH 5.0 (AID 997);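 also: 0% = full activity with enzyme and -100% = basal without enzyme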
Summary of the method: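 Endpoint fluorogenic assay at pH 5.0: compounds (0.7 nM to 77 uM) titrated against 4 nM rice enzyme and 400 uM 4-MU-alpha-glucoside for 20 min at room temperature; NaOH/glycine stop, read ex 365/em 440 nm, Hill-fitted AC50.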

[14] = target: Alpha-galactosidase (Coffea arabica) (UniProt Q42656); assay: Counterscreen for Glucocerebrosidase Inhibitors: qHTS Assay for Coffee Bean alpha-Galactosidase at pH 5.9 (AID 998);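 also: plate controls were uninhibited enzyme for no effect and no-enzyme basal signal for full effect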
Summary of the method: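 Enzyme 2 nM + cpd (0.7 nM–77 uM titration) + 4-MU-alpha-Gal 80 uM, pH 5.9 citrate/Tween-20, RT 20 min, NaOH/glycine stop pH 10, fluor 365/440. Normalized to no-enzyme and full-activity controls; Hill-fit AC50.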

[15] = Primary qHTS for small molecule stabilizers of the endoplasmic reticulum resident proteome: Secreted ER Calcium Modulated Protein (SERCaMP) assay (AID 1508630); also: % is scaled to controls: 0 for no effect and ±100 for the full control effect
Summary of the method: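 The SH-SY5Y reporter protocol was run at 3 concentrations up to 38.3 uM (primary) or 11 concentrations (follow-up): 16 h compound, 100 nM thapsigargin for 4 h, then extracellular luciferase luminescence.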

[16] = qHTS Assay for Identification of Small Molecule Antagonists for NFkB Signaling Pathway (AID 895; active = well fitted inhibition curve with a large enough effect in the signal ratio, with a control signal flat, not every such curve was filed as active; the % refers to the signal ratio; also: % is scaled to controls: 0 for no effect and ±100 for the full control effect)
Summary of the method: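 ME-180 NFkB-bla cells (beta-lactamase under NFkB response element), plated overnight, treated with compound then 10 pM TNF alpha (about EC50) for 5 hrs at 37 C. LiveBLAzer FRET read at 460/530 nm emission, 405 nm excitation.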

[17] = qHTS Assay for Identification of Small Molecule Agonists for Hypoxia Response Element Signaling Pathway (AID 914; active = well fitted activation curve with a large enough effect in the signal ratio, with a control signal flat, not every such curve was filed as active; the % refers to the signal ratio; also: % of control where 0% means no effect); conditions: ME-180 HRE-bla reporter, beta-lactamase ratio, CoCl2, 17 h; activation: hits give high values
Summary of the method: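 ME-180 cells carrying an HRE-driven beta-lactamase reporter were treated with compounds in a titration series plus an EC50 level of CoCl2 for 17 h at 37 degrees Celsius; CCF4 readout as the 460nm/530nm ratio gave AC50 values.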

CP203 = assay: qHTS profiling for inhibitors of Plasmodium falciparum proliferation (AID 504749); also: nearly all actives have a fitted effect of over 60% in size; also: potency is read from the fitted curve at half-maximal effect; conditions: P. falciparum in erythrocytes, SYBR Green DNA, 72 h; series mostly up to 28.7 µM
Summary of the method: (§1)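 Each compound contacts P. falciparum-infected red blood cells for 72 h at 37 C; lysis buffer (Tris, EDTA, saponin, Triton X, SYBR Green I) is added and fluorescence measured next morning; values normalized to controls.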

DFO2036 = assay: as above; conditions: P. falciparum in erythrocytes, SYBR Green DNA, 72 h; series mostly up to 28.7 µM
Summary of the method: as §1

W2 = assay: as above; conditions: P. falciparum in erythrocytes, SYBR Green DNA, 72 h; series mostly up to 28.7 µM
Summary of the method: as §1

Chain of Alpha-galactosidase (Coffea arabica) (Q42656 whole entry, looked up): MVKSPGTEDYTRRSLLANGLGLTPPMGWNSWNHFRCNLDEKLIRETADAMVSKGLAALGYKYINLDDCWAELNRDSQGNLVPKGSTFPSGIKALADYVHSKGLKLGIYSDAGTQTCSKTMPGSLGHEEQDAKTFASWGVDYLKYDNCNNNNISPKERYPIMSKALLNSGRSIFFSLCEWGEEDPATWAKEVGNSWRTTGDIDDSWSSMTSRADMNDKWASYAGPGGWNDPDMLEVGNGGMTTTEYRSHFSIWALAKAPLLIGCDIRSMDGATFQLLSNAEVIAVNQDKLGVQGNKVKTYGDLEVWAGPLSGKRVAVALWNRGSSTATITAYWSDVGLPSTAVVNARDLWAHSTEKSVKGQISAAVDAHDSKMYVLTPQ
Chain of Guanine nucleotide-binding protein G(i) subunit alpha-1 (Homo sapiens) (P63096 whole entry, looked up): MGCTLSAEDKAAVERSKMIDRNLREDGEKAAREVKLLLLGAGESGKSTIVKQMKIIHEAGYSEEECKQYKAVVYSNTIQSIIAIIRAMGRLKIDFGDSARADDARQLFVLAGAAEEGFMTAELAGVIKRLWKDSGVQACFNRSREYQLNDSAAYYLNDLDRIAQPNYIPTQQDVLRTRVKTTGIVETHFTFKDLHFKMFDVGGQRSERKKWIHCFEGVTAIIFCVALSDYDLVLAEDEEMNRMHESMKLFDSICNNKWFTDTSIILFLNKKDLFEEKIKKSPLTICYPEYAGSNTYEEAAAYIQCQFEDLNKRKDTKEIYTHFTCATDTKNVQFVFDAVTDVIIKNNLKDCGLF
Chain of Cytochrome P450 2C19 (Homo sapiens) (P33261 whole entry, looked up): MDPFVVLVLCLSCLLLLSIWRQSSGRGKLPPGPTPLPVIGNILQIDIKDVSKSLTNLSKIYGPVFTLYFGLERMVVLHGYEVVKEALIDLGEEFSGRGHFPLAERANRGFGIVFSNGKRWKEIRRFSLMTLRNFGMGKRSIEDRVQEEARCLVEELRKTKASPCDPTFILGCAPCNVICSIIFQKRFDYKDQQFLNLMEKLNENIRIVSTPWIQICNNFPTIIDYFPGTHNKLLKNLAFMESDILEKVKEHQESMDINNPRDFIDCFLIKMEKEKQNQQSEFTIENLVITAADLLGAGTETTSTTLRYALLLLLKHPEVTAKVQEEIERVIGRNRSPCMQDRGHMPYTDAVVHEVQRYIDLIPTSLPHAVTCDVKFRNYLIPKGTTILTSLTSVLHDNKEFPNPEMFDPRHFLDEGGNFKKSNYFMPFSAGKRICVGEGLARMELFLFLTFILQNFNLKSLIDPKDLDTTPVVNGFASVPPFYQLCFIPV
Chain of Alpha-galactosidase A (Homo sapiens) (P06280 whole entry, looked up): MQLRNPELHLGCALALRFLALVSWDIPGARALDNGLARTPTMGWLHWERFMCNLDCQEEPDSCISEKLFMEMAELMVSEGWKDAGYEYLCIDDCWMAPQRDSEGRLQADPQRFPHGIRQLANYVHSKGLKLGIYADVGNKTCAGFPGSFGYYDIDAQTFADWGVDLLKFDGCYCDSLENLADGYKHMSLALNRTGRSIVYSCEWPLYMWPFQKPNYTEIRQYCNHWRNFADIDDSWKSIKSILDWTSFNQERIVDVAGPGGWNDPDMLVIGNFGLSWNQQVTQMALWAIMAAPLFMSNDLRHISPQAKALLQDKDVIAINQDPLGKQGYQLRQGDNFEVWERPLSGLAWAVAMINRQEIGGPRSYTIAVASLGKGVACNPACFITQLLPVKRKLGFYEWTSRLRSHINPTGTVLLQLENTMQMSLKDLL
Chain of Cytochrome P450 2C9 (Homo sapiens) (P11712 whole entry, looked up): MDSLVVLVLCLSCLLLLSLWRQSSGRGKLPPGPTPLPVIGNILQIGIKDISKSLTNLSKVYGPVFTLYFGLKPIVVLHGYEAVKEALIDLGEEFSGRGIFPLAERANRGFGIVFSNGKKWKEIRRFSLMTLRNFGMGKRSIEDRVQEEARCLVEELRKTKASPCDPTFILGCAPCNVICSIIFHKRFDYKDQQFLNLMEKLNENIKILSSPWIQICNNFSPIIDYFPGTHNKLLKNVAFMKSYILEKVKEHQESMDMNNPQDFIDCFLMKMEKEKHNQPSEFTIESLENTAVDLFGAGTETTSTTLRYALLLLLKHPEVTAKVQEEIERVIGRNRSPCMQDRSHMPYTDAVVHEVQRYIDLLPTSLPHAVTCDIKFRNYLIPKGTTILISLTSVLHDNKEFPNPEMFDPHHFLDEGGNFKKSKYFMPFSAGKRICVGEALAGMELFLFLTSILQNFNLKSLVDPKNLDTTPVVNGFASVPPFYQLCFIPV
Chain of Pyruvate kinase PKM (Homo sapiens) (P14618 whole entry, looked up): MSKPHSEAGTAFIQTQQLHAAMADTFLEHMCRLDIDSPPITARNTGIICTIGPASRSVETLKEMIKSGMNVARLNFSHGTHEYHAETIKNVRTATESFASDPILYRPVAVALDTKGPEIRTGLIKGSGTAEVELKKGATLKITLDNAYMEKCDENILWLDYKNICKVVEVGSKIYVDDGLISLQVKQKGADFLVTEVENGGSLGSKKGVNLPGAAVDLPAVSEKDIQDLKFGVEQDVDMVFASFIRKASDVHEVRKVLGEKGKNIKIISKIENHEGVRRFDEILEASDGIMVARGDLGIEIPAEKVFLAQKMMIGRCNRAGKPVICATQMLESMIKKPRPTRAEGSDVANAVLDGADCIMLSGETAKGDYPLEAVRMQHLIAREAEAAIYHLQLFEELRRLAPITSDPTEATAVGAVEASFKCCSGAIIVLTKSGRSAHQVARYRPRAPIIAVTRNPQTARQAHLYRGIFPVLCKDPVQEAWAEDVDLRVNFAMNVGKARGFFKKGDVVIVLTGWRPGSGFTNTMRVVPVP
Chain of Muscarinic acetylcholine receptor M1 (Rattus norvegicus) (P08482 whole entry, looked up): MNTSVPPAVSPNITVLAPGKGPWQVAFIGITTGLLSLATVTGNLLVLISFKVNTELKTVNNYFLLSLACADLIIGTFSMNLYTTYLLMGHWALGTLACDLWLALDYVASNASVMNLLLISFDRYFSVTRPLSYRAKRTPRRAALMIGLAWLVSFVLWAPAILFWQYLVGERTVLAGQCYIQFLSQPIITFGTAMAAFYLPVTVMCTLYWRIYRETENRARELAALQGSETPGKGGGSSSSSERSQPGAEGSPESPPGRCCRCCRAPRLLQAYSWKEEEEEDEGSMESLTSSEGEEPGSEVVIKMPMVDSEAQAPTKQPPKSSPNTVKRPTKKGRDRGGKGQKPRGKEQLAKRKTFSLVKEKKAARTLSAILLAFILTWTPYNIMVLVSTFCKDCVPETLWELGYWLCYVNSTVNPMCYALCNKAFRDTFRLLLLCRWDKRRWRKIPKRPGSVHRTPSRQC
Chain of Pyruvate kinase (Leishmania mexicana) (Q27686 2-499 E452W): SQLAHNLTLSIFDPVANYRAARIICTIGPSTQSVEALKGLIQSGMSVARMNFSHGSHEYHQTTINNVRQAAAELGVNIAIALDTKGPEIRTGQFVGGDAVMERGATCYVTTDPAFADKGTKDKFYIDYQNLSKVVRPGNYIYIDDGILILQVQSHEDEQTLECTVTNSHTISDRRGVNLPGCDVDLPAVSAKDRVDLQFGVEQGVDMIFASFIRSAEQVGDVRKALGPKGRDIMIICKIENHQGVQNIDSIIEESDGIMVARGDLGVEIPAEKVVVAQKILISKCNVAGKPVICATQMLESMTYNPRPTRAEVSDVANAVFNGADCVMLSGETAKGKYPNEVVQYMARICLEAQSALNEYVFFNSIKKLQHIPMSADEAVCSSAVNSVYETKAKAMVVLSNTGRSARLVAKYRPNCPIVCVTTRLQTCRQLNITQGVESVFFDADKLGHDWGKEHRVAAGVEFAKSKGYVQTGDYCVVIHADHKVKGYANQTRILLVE

CN1C(=O)CCS(=O)(=O)[C@H]1c1ccc(Cl)cc1
inactive: outcome [1] | outcome [2] | Potency [3] | Potency [4] | Potency [5] | outcome [6] | Potency [7] | Potency [8] | outcome [9] | outcome [10] | outcome [11] | outcome [12] | outcome [13] | outcome [14]

C(=C/c1ccccc1)/CN1CCN(CCOC(c2ccccc2)c2ccccc2)CC1
active: Potency [3] 5.01 µM

Oc1ccc2c3c1O[C@H]1c4oc5ccccc5c4C[C@]4(O)[C@H](C2)N(CC2CC2)CC[C@@]314
inactive: outcome [2] | outcome [9] | outcome [10] | outcome [11] | outcome [12] | outcome [13] | outcome [14]

N[C@H](C(=O)O)c1cc(=O)[nH]o1
inactive: outcome [2] | Potency [3] | Potency [4] | Potency [7] | Potency [8] | outcome [9] | outcome [10] | outcome [11] | outcome [12] | outcome [13] | outcome [14]

CCCCC[C@H]1C(=O)O[C@H](C)[C@H](NC(=O)c2cccc(NC=O)c2O)C(=O)O[C@@H](C)[C@@H]1OC(=O)CC(C)C
inactive: Potency [15]

C=CCN1CC[C@]23c4c5ccc(O)c4O[C@@H]2C(=O)CC[C@]3(O)[C@H]1C5
inactive: outcome [1]

N#CC(C#N)=NNc1ccc(OC(F)(F)F)cc1
inactive: Potency [15]

NC[C@H](CC(=O)O)c1ccc(Cl)cc1
active: Potency [4] 2.51 µM

Oc1ccc2c3c1O[C@H]1c4[nH]c5ccccc5c4C[C@]4(O)[C@H](C2)N(CC2CC2)CC[C@@]314
inactive: outcome [1] | outcome [2] | Potency [16] | Potency [8] | outcome [9] | outcome [10] | outcome [11] | outcome [12] | outcome [13] | outcome [14]

CCOC(=O)c1ncn2c1CN(C)C(=O)c1cc(N=[N+]=[N-])ccc1-2
inactive: Potency [15]

Cc1ccc2cc3c(ccc4ccccc43)c3c2c1CC3
inactive: Potency [15]

Cc1ncc(C[n+]2csc(CCO)c2C)c(=O)[nH]1
inactive: Potency [15]

CN1[C@@H]2CC[C@H]1CC(OC(=O)N1Cc3ccccc3NC1=O)C2 (some centres not stated)
inactive: Potency [15]

C#CCN1C(C)=C(C(=O)CCO)[C@@H](c2cccc(-n3oo3)c2)C(C(=O)OC)=C1C
inactive: Potency [15]

C=C(C)[C@H]1CN[C@H](C(=O)O)[C@@H]1CC(=O)O
inactive: outcome [2] | Potency [16] | Potency [8] | outcome [9] | outcome [10] | outcome [11] | outcome [12] | outcome [13] | outcome [14]

N[C@H](Cc1o[nH]c(=O)c1Cl)C(=O)O
active: Potency [4] 1.26 µM

CN[C@@H]1C[C@H](c2ccc(Cl)c(Cl)c2)c2ccccc21
inactive: Potency [15]

NC[C@@H](CC(=O)O)c1ccc(Cl)cc1
inactive: outcome [1] | Potency [4]

C=CCN1CC[C@@]23c4c5ccc(O)c4O[C@H]2/C(=N\N=C2/CC[C@@]4(O)[C@H]6Cc7ccc(O)c8c7[C@@]4(CCN6CC=C)[C@@H]2O8)CC[C@]3(O)[C@@H]1C5
inactive: outcome [2] | Potency [16] | activation [17] 0.657% | Potency [8] | outcome [9] | outcome [10] | outcome [12] | outcome [13] | outcome [14]

O=C(O)c1ccccc1-c1c2cc(Br)c(=O)cc-2oc2[c]([Hg])c(O)c(Br)cc12
active: Potency [3] 0.631 µM | Potency [4] 3.16 µM
inactive: Potency [5] | outcome [6] | Potency (CP203) | Potency (DFO2036) | Potency (W2)

CC(C)[C@@]1(NC(=O)[C@H]2CC3c4cccc5[nH]cc(c45)C[C@H]3N(C)C2)O[C@@]2(O)C3CCCN3C(=O)[C@@H](Cc3ccccc3)N2C1=O (some centres not stated)
active: Potency (CP203) 6.75 µM | Potency (DFO2036) 7.08 µM | Potency (W2) 0.953 µM

CCN1C[C@]2(COC(=O)c3ccccc3N3C(=O)C[C@H](C)C3=O)CC[C@H](OC)[C@@]34[C@@H]5C[C@H]6[C@H](OC)[C@H]5[C@](O)(C[C@@H]6OC)[C@@](O)([C@@H](OC)[C@@H]23)[C@@H]14
inactive: Potency [3]

C[C@@H](N)Cn1ccc2cc(F)c(Cl)cc21
active: Potency [3] 3.98 µM

Cc1c(C(=O)c2ccc3ccccc3c2)c2cccc3c2n1[C@H](CN1CCOCC1)CO3
inactive: Potency [3]

Fc1ccc(C(OCCN2CCN(C/C=C\c3ccccc3)CC2)c2ccc(F)cc2)cc1
active: Potency [3] 7.94 µM | Potency [4] 7.94 µM

CNCCc1c[nH]c2ccccc12
inactive: outcome [1] | activation [17] -14%

c1ccc2c3c([nH]c2c1)CNCC3
inactive: outcome [1]
